# Only some compounds are listed: those with a hit (about 6.4% of all), similar ones and a draw of the others.
# RORgamma inh – inhibitors of mouse ROR gamma transcriptional activity | P51450 | Drosophila S2 Gal4-RORgamma UAS-luciferase reporter, 20 h | Potency, µM (series often up to 53.6 µM), for the others: top-dose activity change, negative = inhibition, hits mostly inhibitors | 310,000 tested, 5.4% active; also: nearly all actives have a fitted effect of over 60% in size
# Target sequence (P51450 whole entry, looked up, the tested form may be a part): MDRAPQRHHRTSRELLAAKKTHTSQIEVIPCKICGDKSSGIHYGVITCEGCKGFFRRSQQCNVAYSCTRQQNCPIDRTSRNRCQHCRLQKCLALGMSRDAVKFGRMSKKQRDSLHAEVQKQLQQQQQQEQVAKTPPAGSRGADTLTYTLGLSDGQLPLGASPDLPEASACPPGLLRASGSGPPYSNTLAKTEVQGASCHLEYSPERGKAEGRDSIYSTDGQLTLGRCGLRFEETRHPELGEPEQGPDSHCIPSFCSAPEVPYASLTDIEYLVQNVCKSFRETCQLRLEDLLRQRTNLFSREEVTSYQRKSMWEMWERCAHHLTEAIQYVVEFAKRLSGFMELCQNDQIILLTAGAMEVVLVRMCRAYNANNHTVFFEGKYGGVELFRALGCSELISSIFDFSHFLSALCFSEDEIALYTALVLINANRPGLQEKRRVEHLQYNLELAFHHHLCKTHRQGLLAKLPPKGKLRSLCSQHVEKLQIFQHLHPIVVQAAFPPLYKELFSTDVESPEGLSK
#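 Schneider cells (Drosophila), stable Gal4 DBD–ROR gamma + UAS-luc; 1 hr cmpd preincubation; Cu2+ induction 700 uM final; 20 hr ambient; luminescence.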
# VP16 counter – counter-screen for ROR gamma inhibitors: Gal4-VP16 reporter; Potency, µM (series often up to 53.6 µM), for inactives: top-dose activity, negative = inhibition, most hits filed as inhibitors; Drosophila S2 Gal4-VP16 UAS-luciferase, luminescence, 20 h; 310,000 tested, 3.5% active;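 also: Gal4-VP16 expression switched on by copper sulfate through the metallothionein promoter; nearly all actives have a fitted effect of over 50% in size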
# Luc counter – counter-screen: inhibitors of Kinase-Glo firefly luciferase. Kinase-Glo luciferase, ATP luminescence, 8 min. Q27757. AID 1379. 200,000 tested, 0.28% active. Potency, µM (highest dose often 38.3 µM), inactives show at the highest dose activity change, negative = inhibition, most hits filed as inhibitors; also: nearly all actives have a fitted effect of over 60% in size
#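 Substrate mix (final 50 mM imidazole pH 7.2, 50 mM KCl, 7 mM MgCl2, 10 uM ATP, 0.01% Tween 20, 0.05% BSA) plus pin-tool compound, then Kinase-Glo detection mix; 8 min ambient, luminescence read.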
# * hit, by the source's call; ? = inconclusive; . = no result shown; [ ] = dose if it differs, or a comment. Calls follow the shape of the dose curve; as a rule, active = well fitted curve in the direction sought with a large enough effect; inconclusive = small, poorly fitted or top-dose-only effect, or another doubt; inactive = no such curve, though single readings can be large; an effect the other way counts as inactive or inconclusive. % is scaled to controls: 0 for no effect and ±100 for the full control effect; potency is read from the fitted curve at half-maximal effect.
SMILES,RORgamma inh,VP16 counter,Luc counter
CCC(O)(CC)C(=O)N/N=C/c1cc(Br)cc(Br)c1O,0.79µM*,3.2µM*,.
Cc1ccc(C(=O)NC(=S)Nc2ccccc2N2CCCC2)cc1[N+](=O)[O-],?,?,-2%
COc1ccc2ccccc2c1/C=N/NC(=O)c1ccc([N+](=O)[O-])cc1,-41%,-6%,.
O=C(NC(=S)Nc1ccccc1O)c1ccc(Cl)cc1Cl,2.5µM*,7.1µM*,-1%
COc1ccccc1NC(=O)COc1ccccc1,-6%,-5%,0%
CC(=O)NC(Cc1cccc(C)c1)C(=O)NC1CCN(S(=O)(=O)c2ccccc2)CC1 (configuration not stated),-2%,-2%,.
Cc1nn(CCC(N)=S)c2nc(-c3cccs3)cc(C(F)(F)F)c12,7.1µM*,6.3µM*,2%
COc1c(C)cc(Br)cc1C(=O)NC(=S)NCc1ccco1,11µM*,?,.
COc1cccc(-c2ccc3ncnc(N4CCOCC4)c3c2)c1,19%,-3%,.
O=C(N/N=C/c1ccc(Sc2ccccn2)o1)c1cccc([N+](=O)[O-])c1,4µM*,11µM*,0%
CC(=O)c1ccc(C)cc1OC(=O)c1cccc(F)c1,14%,1%,1%
CC(=O)NNc1nc(-c2ccccc2)cs1,2%,-6%[10 µM],-4%
O=C(NC(=S)Nc1nc(-c2ccccc2)cs1)c1cccnc1,4µM*,-13%,-1%
COc1ccc(NS(=O)(=O)c2ccc3c(c2)NC(=O)CC(=O)N3)cc1OC,10%,-1%,.
Cc1csc2nc(CN3CCN(CC(=O)N(C)C)CC3)cc(=O)n12,-3%,-10%,.
Brc1ccc(-c2ccc(/C=N/Nc3nc(N4CCOCC4)nc(N4CCOCC4)n3)o2)cc1,-1%,2%,1%
N#C/C(=C\Nc1ccc2c(c1)OCCO2)c1nc(-c2ccccc2)cs1,15%[10 µM],-4%,2%
C[C@@H]1O[C@@H](OC2O[C@@H](COc3cc(O)c4c(=O)cc(-c5ccc(O)cc5)oc4c3)[C@@H](O)[C@@H](O)[C@@H]2O)[C@H](O)[C@H](O)[C@H]1O (some centres not stated),5%,2%,.
Cc1cc2c(SCC(=O)NC3CCCCC3)ncnc2s1,-22%,?,.
COc1ccc(C(=O)OCC(=O)Nc2nnc(-c3ccccc3)o2)cc1,4µM*,5µM*,.
CC(C)CC(=O)NC(=S)Nc1ccc(NC(=O)c2cccs2)cc1,?,6%,-6%
CCOc1ccc(-c2n[nH]c(=S)o2)cc1,?,?,8%
COc1cc(OC)cc(C(=O)NC(=S)N2CCCCC2c2cccnc2)c1 (configuration not stated),38%,4µM*,.
CC(C)(C)NC(=S)Nc1cccc(C(F)(F)F)c1,31%,?,0%
Cc1ccccc1NC(=O)CSc1nc(COc2ccccc2)nc2ccccc12,-38%,-23%,0%
SMILES,RORgamma inh,VP16 counter,Luc counter
COc1ccc(/C=N/NC(=S)N[C@H]2CC3CCC2C3)cc1 (some centres not stated),0.63µM*,3.2µM*,.
Clc1nssc1=Nc1ccc(Br)cc1,?,?,-2%
CCOc1ccc(NC(=O)COc2ccc(C(=O)NCCc3ccccc3)cc2)cc1,-23%,-9%,.
O=C(Nc1nccs1)c1ccccn1,2.5µM*,13µM*,-14%
COc1ccc(CNC(=O)N2CCc3ccccc3C2)cc1Cl,17%,-2%,.
COc1ccc2c(C(=O)CCl)c[nH]c2c1,?,18µM*,.
Cc1ccc(NC(=S)N(CCN(C)C)Cc2cccs2)c(C)c1,?,-6%,0%
Cc1scc(C(=O)N/N=C/c2ccc(OCC(C)C)cc2)c1C,11µM*,?,-3%
N#C/C(=C(/O)COC(=O)c1ccc2c(c1)OCCO2)c1nc2ccccc2[nH]1,?,16%,-1%
CC(C)=NNc1nc2c(c(=O)n(C)c(=O)n2C)n1C,-13%,-13%,.
CCCCCC(=O)NC(=S)Nc1ccc2oc(=O)ccc2c1,11µM*,?,-3%
CC(C)(C)C1CCC(C(=O)Nc2nccs2)CC1 (configuration not stated),4.5µM*,8.9µM*,.
Cc1ccccc1CNC(=O)CN(c1cccc([N+](=O)[O-])c1)S(C)(=O)=O,22%,-6%[10 µM],-1%
CC(=O)c1cccc(NC(=O)c2ccc(NC(=O)CC3SC(N4CCCCC4)=NC3=O)cc2)c1 (configuration not stated),-3%,11%,.
O=C(CSc1nnc(CNC(=O)c2c(F)cccc2F)o1)Nc1ccc2c(c1)OCCO2,14%,3%,.
CCCOc1ccc(CSC(CC(=O)O)C(=O)O)cc1 (configuration not stated),-14%,-3%,-1%
COc1cccc(C(C(=O)NC(C)(C)C)N(C(=O)CCC(=O)Nc2cc(C)on2)c2ccc3c(c2)OCCO3)c1OC (configuration not stated),11%,6%,.
CCCCc1n[nH]c(=S)n1Cc1ccccc1,4µM*,16µM*,2%
COc1ccc(CNc2cc(-c3ccccc3C)ncn2)c(OC)c1,68%,-6%,.
O=C(NCc1ccc(Cl)cc1)C1CCN(S(=O)(=O)N2CCOCC2)CC1,18%,7%,2%
COc1ccc(C(=O)Nc2cc(C(C)=O)c(C)oc2=O)cc1,11µM*,?,?
CCN(c1ccccc1)S(=O)(=O)c1ccc2c(c1)C(C)(C)C(=O)N2C,?,-8%,.
CC1c2[nH]c3ccccc3c2C[C@H]2C(=O)N(CCCN(C)C)CC(=O)N12 (some centres not stated),13%,-11%,.
O=C(Nc1cccc2cccnc12)c1ccc(Br)o1,?,4%[0.365 µM],-1%
CSc1n[nH]c2nc3c(c(=O)n12)C1(CCCC1)Cc1ccccc1-3,-19%,2%,-2%
SMILES,RORgamma inh,VP16 counter,Luc counter
Cc1cc(C)nc(Nc2n[nH]c(-c3cccc4ccccc34)n2)n1,11µM*,?,1%
O=C1OC2(CCCCC2)CC2=C1C1O[C@](CCCCN3C(=O)c4ccccc4C3=O)(Cc3ccccc31)O2,-6%[10 µM],-6%[10 µM],.
C/C(=N\NS(=O)(=O)c1ccc(C(C)(C)C)cc1)c1ccccc1,3%,-2%,.
CC(C)C(C(=O)Nc1nccs1)c1ccccc1 (configuration not stated),11µM*,?,0%
CCC(=O)Nc1nn(CC(C)C)c2nc3ccc(C)cc3cc12,-4%,-1%,.
CC(C)(C)C1CCc2c(sc(NC(=O)CSc3ncn[nH]3)c2C#N)C1 (configuration not stated),?,11µM*,1%
Cc1cccc(Cn2c(Cc3ccccc3)nc3ccccc32)c1,3.2µM*,4.5µM*,1%
Cc1cc(C)c2c(n1)SCC(=O)N2CC(=O)Nc1ccccc1Cl,3%,?,.
Fc1cccc(Cl)c1CNn1cn[nH]c1=S,?,3%,1%
N#CCCn1c(=O)cnc2cnc(OCc3ccccc3)nc21,7%,-15%,-8%
